Assay results published in PubChem BioAssay AID432 (Sanford-Burnham Center for Chemical Genomics, 2006).
The campaign covered roughly 64,000 compounds. About 15 (0.02%) were called active. No rule for the calls is given here. The list is a sample of the results. Measured potencies and affinities stand elsewhere.

Biological target: Bcl-2-related protein A1 (Mus musculus) (UniProt Q07440)
Assay: displacement of Bid BH3 peptide from Bfl-1 – biochemical, fluorescence polarization, FITC-Bid, mouse, primary screen (AID 432)
Settings: at 20 µM, stronger effect = higher value

Sequence of Bcl-2-related protein A1 (Mus musculus) (Q07440 whole entry, looked up): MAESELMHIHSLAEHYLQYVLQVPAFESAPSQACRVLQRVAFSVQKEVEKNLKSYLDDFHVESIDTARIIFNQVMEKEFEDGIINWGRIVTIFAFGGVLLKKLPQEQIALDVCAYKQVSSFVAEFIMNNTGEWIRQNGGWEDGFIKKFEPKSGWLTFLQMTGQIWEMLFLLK

displacement, inactive:
COC(=O)C(C)n1cnc2c(cnn2-c2ccc(Cl)cc2)c1=O (stereo not drawn) 1.6%
CCCCCNC(=O)C(C#N)c1nc2ccccc2nc1N1CCCC1 (stereo not drawn) 34.3%
Cn1c(SCc2ccccc2Cl)nnc1-c1cnccn1 -5.3%
COc1ccccc1OC(=O)c1ccc(SC)cc1OC -2.3%
Cc1cc(OCC(=O)Nc2cc(-c3nn4c(C)nnc4s3)ccc2C)ccc1Cl 10%
O=C1c2ccccc2C(Nc2ccc(S(=O)(=O)N3CCOCC3)cc2)N1c1cccnc1 (stereo not drawn) 8.2%
N#CC1=C(N)OC2=C(C(=O)CCC2)C1c1ccsc1 (stereo not drawn) -2.3%
Cc1csc2ncc(C(=O)Nc3cccc(C(F)(F)F)c3)c(=O)n12 -2%
Cc1ccc(-n2cccc2C(=S)N=P(N(C)C)(N(C)C)N(C)C)cc1 22.3%
Cc1ccccc1OCC(=O)NCCN(C)C -12%
CCCN1Cc2cccc(C(=O)Nc3ccc4c(c3)OCO4)c2C1=O -7.1%
COc1ccc(CCNC(=O)CSc2nnc(Cn3c(=O)sc4ccccc43)n2C)cc1OC 4.6%
O=C(c1ccc(Br)o1)N(Cc1ccccc1)c1ccccn1 -6.6%
Cn1c(=O)[nH]c(=O)c2c1nc(N1CCN(c3ccccc3)CC1)n2CCSc1ncccn1 4.5%
FC(F)(F)c1cccc(N2CCN(c3ccc4nnc(-c5ccccc5)n4n3)CC2)c1 0.4%
Fc1ccc(-c2nnc3ccc(N4CCCC4)nn23)cc1 -8.2%
COc1ccc2cnn(CCOc3ccccc3)c(=O)c2c1OC -3.4%
CCCn1c(SCC(=O)NCc2ccco2)nc2c1c(=O)n(C)c(=O)n2C -5.1%
CCOC(=O)C(NC(C)=O)(Nc1ccc(S(=O)(=O)Nc2onc(C)c2C)cc1)C(F)(F)F (stereo not drawn) -2.1%
Cc1ccc(Nc2nc(C)cc(C)n2)c(Br)c1 -3.3%
CC(C)(C)NC(=O)NC(=O)COC(=O)C1CC(=O)N(Cc2ccccc2)C1 (stereo not drawn) -5.1%
CCCCCOc1ccc(/C=c2\sc3ncnn3c2=O)cc1 -9%
Cc1csc(NC(=O)CSc2nnc(-c3ccco3)n2C)n1 -7.7%
COC(=O)c1[nH]c2ccc(C)cc2c1NC(=O)CN1CCCCC1C (stereo not drawn) -1.2%
COc1ccccc1CNc1ncnc2c1cnn2-c1ccccc1 -2.9%
CN(C(=O)COC(=O)COc1ccccc1F)C1CCS(=O)(=O)C1 (stereo not drawn) -1.5%
C=CCn1c(C)cc(C(=O)CSc2nnc(NCc3ccccc3)s2)c1C 3.3%
CCOc1ccccc1C(=O)NCc1ccc2c(c1)OCO2 2.9%
COc1ccc(NC(=O)C23CCC(C)(C(=O)C2)C3(C)C)cc1 (stereo not drawn) -1.2%
COC(=O)c1cn(C(=O)OC)c2ccccc12 -6.7%
Oc1ccc(C=Nc2cccc3ncccc23)c(O)c1 4.8%
Nc1ccc2ncccc2c1 -3.5%
CCOc1ccc(-c2nnc3sc(-c4c(OC)cccc4OC)nn23)cc1 7.5%
COc1cccc(OC)c1-c1nn2c(-c3ccco3)nnc2s1 -0.8%
COc1cccc(OC)c1-c1nn2c(-c3ccccc3Cl)nnc2s1 -6.5%
COc1ccc(-c2nnc3sc(-c4ccccc4OC)nn23)cc1 0.2%
CSc1nnc(-c2ccccc2)n1C -1.8%
CCC(=O)N1CCc2cc(S(=O)(=O)CCC(=O)NCc3cccs3)ccc21 3.1%
CC(=O)Nc1ccc(NCC(O)COc2ccccc2)cc1 (stereo not drawn) 9.6%
CC(=O)N1CCc2cc(S(=O)(=O)NCCC(=O)N3CCN(c4ccccn4)CC3)ccc21 0.4%
Cc1cc(=O)n2ncnc2n1COCCO -8.2%
Cc1cc(NC(=O)CCS(=O)(=O)c2nc(-c3ccccc3)cc(C(F)(F)F)n2)no1 -3%
CCOC(=O)c1cnn2c(C)cc(-c3ccc(F)cc3)nc12 -7.8%
COCC(C)NC(=O)CCS(=O)(=O)c1nc(-c2ccc(OC)cc2)cc(C(F)(F)F)n1 (stereo not drawn) 6.4%
CCOC(=O)CCS(=O)(=O)c1nc(-c2ccccc2)cc(C(F)(F)F)n1 37.1%
CCC(=O)N1c2ccccc2-c2nnc(SC)nc2OC1c1ccc(OC)c(OC)c1 (stereo not drawn) 0.1%
COc1cc(OC)c(C2Oc3nc(SC)nnc3-c3ccccc3N2C(C)=O)cc1OC (stereo not drawn) 3.4%
CC(=O)NC1C(=O)N=C(SCC(=O)NCc2ccccc2)NC1=O (stereo not drawn) 1.1%
O=c1n(-c2ccccc2)c(=O)n(Cc2ccccn2)n1Cc1ccccn1 -5.3%
Cc1nc2ccc(S(=O)(=O)Nc3ccccc3C)cc2s1 -3.4%
COc1ccc2c3c(cccc13)OCC2=O 12.2%
COc1ccc(C(C)=O)c2c(O)cccc12 -0.9%
CCn1c(N)c(C(=O)NC)sc1=S -2%
Cc1ccc(-c2nnc(COc3cccc(-n4cnnn4)c3)o2)cc1 -4.7%
C=CCn1cc(C(=O)NCCOC)c(=O)c2cc(S(=O)(=O)N(CC)CC)ccc21 1.1%
O=C(NC1CCCCNC1=O)c1ccc(Cl)cc1 (stereo not drawn) -4%
CC1(C)CC(=O)C(C=NCCN2CCN(C(=O)CC3CCCC3)CC2)=C(O)C1 -1.8%
O=C1CSC(c2cn(-c3ccccc3)nc2-c2cc3ccccc3oc2=O)N1Cc1ccco1 (stereo not drawn) -5.3%
COc1ccc(S(=O)(=O)N[C@@H](CC(C)C)C(=O)O)cc1 -6%
Cc1nc2c(c(=O)n1Cc1ccccc1Cl)c1nc3ccccc3nc1n2Cc1ccco1 -10.7%
N#Cc1c(NC(=O)CSc2nc(-c3ccco3)cc(C(F)(F)F)n2)sc2c1CCCC2 -0.1%
COc1ccc(C(=O)N2CCN(c3nnnn3-c3ccccc3)CC2)cc1OC 3.7%
Cc1cc(Nc2c(C)cccc2C)n2nc(C)nc2n1 -2.1%
